# Test results reported in PubChem BioAssay (NCI).
# This is part of a sample that, as a whole, favours compounds with a hit. Of some 79,000 tested, about 15% had one in any assay. A number with no mark means an inactive call. The source made the active and inactive calls. Rule as the data show it: active = growth inhibition above about 70%; inactive = the rest.
# Columns and labels:
# [1] = NCI Yeast Anticancer Drug Screen. Data for the wt1 strain (AID 149);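 also: 0% = growth of vehicle-treated wt1 cultures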; details: S. cerevisiae wt1 strain (SPY 50644) growth inhibition, hits give high values
# Summary of the method: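 Measured: growth of wt1 yeast under compound versus vehicle treatment, reported as inhibition.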
# [2] = NCI Yeast Anticancer Drug Screen. Data for the rad50EPP+ strain (AID 151);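 also: 0% = growth of vehicle-treated control cultures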; details: S. cerevisiae rad50 mutant strain, hits give high values
# Summary of the method: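 Compounds were applied to the rad50EPP+ yeast strain, which bears a defined DNA repair alteration, and growth inhibition was determined relative to vehicle-treated cultures.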
# [3] = NCI Yeast Anticancer Drug Screen. Data for the mgt1 strain (AID 153); details: S. cerevisiae mgt1 mutant growth inhibition, hits give high values
# Summary of the method: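 Strain: mgt1 yeast, one of a set carrying defined DNA damage repair or cell cycle control alterations. Compound-treated growth compared with vehicle.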
# [4] = NCI Yeast Anticancer Drug Screen. Data for the rad50 strain (AID 155);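 also: 0% = growth of vehicle-only cultures of the same strain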; details: S. cerevisiae rad50 strain growth inhibition, hits give high values
# Summary of the method: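 Growth of the mutant yeast was measured after compound exposure and referenced to vehicle-treated cultures.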
# [5] = NCI Yeast Anticancer Drug Screen. Data for the mec2-1 strain (AID 157); details: S. cerevisiae mec2-1 strain, hits give high values
# Summary of the method: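 Strain: mec2-1 (DNA repair/cell cycle alteration). Compound exposure, then growth measured; inhibition expressed relative to vehicle.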
# [6] = NCI Yeast Anticancer Drug Screen. Data for the rad14 strain (AID 159);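 also: 0% = growth of vehicle-treated control cultures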; details: S. cerevisiae rad14 strain growth inhibition, hits give high values
# Summary of the method: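 Here, inhibition of yeast growth was measured after compound exposure, using a strain with a genetic defect in DNA damage repair and vehicle-treated cultures as the reference.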
# [7] = NCI Yeast Anticancer Drug Screen. Data for the sgs1 mgt1 strain (AID 161);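 also: 0% = growth of cultures given vehicle only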; details: S. cerevisiae sgs1 mgt1 strain, hits give high values
# Summary of the method: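 Genetically altered yeast, compound exposure, growth inhibition relative to vehicle.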
# [8] = NCI Yeast Anticancer Drug Screen. Data for the CLN2oe strain (AID 163);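 also: 0% = growth of vehicle-only control cultures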; details: S. cerevisiae CLN2oe strain, hits give high values
# Summary of the method: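 Growth of a genetically modified yeast strain is measured after compound exposure and compared with cultures given vehicle alone.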
# [9] = NCI Yeast Anticancer Drug Screen. Data for the cln2 rad14 strain (AID 165);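 also: 0% = growth equal to vehicle treated cultures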; details: S. cerevisiae cln2 rad14 strain, hits give high values
# Summary of the method: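 Compounds are applied to the cln2 rad14 yeast strain, and growth is then compared with that of vehicle-treated cultures to give inhibition.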
# [10] = NCI Yeast Anticancer Drug Screen. Data for the bub3 strain (AID 167); details: S. cerevisiae bub3 mutant strain, hits give high values
# Summary of the method: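 Whole-cell yeast assay. The mutant strain was incubated with compounds, and growth inhibition was determined by comparison with vehicle-treated cells.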
# [11] = NCI Yeast Anticancer Drug Screen. Data for the wt2 strain (AID 169);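 also: 0% = growth of vehicle-treated yeast cultures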; details: S. cerevisiae wt2 strain growth inhibition, hits give high values
# Summary of the method: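 This strain belongs to a panel of yeast strains with defined genetic alterations in DNA damage repair or cell cycle control. Compounds are applied, and growth inhibition is measured against vehicle-treated cultures.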
# [12] = NCI Yeast Anticancer Drug Screen. Data for the mlh1 strain (AID 171);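 also: 0% = growth of vehicle-treated control cultures of the same strain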; details: S. cerevisiae mlh1 strain growth inhibition, hits give high values
# Summary of the method: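 Growth of the mutant yeast strain after compound exposure, expressed as inhibition relative to vehicle-only controls.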
# [13] = NCI Yeast Anticancer Drug Screen. Data for the sgs1 strain (AID 173);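 also: 0% = growth of vehicle-only control cultures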; details: S. cerevisiae sgs1 mutant, hits give high values
# Summary of the method: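 Growth of a yeast strain bearing a defined genetic alteration is measured after compound treatment. Inhibition is expressed relative to vehicle-only controls.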
# [14] = NCI Yeast Anticancer Drug Screen. Data for the rad18 strain (AID 177); details: S. cerevisiae rad18 mutant growth inhibition, hits give high values
# Summary of the method: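 Growth of the mutant yeast strain after compound exposure, normalised to vehicle-only cultures.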
# [15] = at 5.0 µM (retest, dose inferred, filed as 0.5)
# [16] = at 50.0 µM (retest, dose inferred, filed as 5.0)
compound,measurement,setting,value
NNc1nnc(-c2ccccc2)nc1Cc1ccccc1,growth inhibition,[1]; at 1.2 µM,-25%
same,growth inhibition,[1]; at 3.7 µM,-15%
same,growth inhibition,[1]; at 11.0 µM,-7%
same,growth inhibition,[1]; at 33.0 µM,96% (active)
same,growth inhibition,[1]; at 100.0 µM,88% (active)
same,growth inhibition,[2]; at 1.2 µM,-12%
same,growth inhibition,[2]; at 3.7 µM,-3%
same,growth inhibition,[2]; at 11.0 µM,12%
same,growth inhibition,[2]; at 33.0 µM,48%
same,growth inhibition,[2]; at 100.0 µM,90% (active)
same,growth inhibition,[3]; at 1.2 µM,16%
same,growth inhibition,[3]; at 3.7 µM,21%
same,growth inhibition,[3]; at 11.0 µM,21%
same,growth inhibition,[3]; at 33.0 µM,97% (active)
same,growth inhibition,[3]; at 100.0 µM,88% (active)
same,growth inhibition,[4]; at 1.2 µM,4%
same,growth inhibition,[4]; at 3.7 µM,-1%
same,growth inhibition,[4]; [15],-35%
same,growth inhibition,[4]; at 11.0 µM,10%
same,growth inhibition,[4]; at 33.0 µM,96% (active)
same,growth inhibition,[4]; [16],-4%
same,growth inhibition,[4]; at 50.0 µM,67.1%
same,growth inhibition,[4]; at 100.0 µM,93% (active)
same,growth inhibition,[5]; at 1.2 µM,-11%
same,growth inhibition,[5]; at 3.7 µM,-9%
same,growth inhibition,[5]; [15],2%
same,growth inhibition,[5]; at 11.0 µM,-8%
same,growth inhibition,[5]; at 33.0 µM,95% (active)
same,growth inhibition,[5]; [16],90% (active)
same,growth inhibition,[5]; at 50.0 µM,91.3% (active)
same,growth inhibition,[5]; at 100.0 µM,87% (active)
same,growth inhibition,[6]; at 1.2 µM,-8%
same,growth inhibition,[6]; at 3.7 µM,-16%
same,growth inhibition,[6]; at 11.0 µM,-12%
same,growth inhibition,[6]; at 33.0 µM,96% (active)
same,growth inhibition,[6]; at 100.0 µM,91% (active)
same,growth inhibition,[7]; [15],-7%
same,growth inhibition,[7]; [16],95% (active)
same,growth inhibition,[7]; at 50.0 µM,82.9% (active)
same,growth inhibition,[8]; at 1.2 µM,25%
same,growth inhibition,[8]; at 3.7 µM,18%
same,growth inhibition,[8]; at 11.0 µM,11%
same,growth inhibition,[8]; at 33.0 µM,97% (active)
same,growth inhibition,[8]; at 100.0 µM,93% (active)
same,growth inhibition,[9]; [15],12%
same,growth inhibition,[9]; [16],80% (active)
same,growth inhibition,[9]; at 50.0 µM,86% (active)
same,growth inhibition,[10]; at 1.2 µM,16%
same,growth inhibition,[10]; at 3.7 µM,5%
same,growth inhibition,[10]; [15],-9%
same,growth inhibition,[10]; at 11.0 µM,-17%
same,growth inhibition,[10]; at 33.0 µM,97% (active)
same,growth inhibition,[10]; [16],96% (active)
same,growth inhibition,[10]; at 50.0 µM,89% (active)
same,growth inhibition,[10]; at 100.0 µM,90% (active)
same,growth inhibition,[11]; at 1.2 µM,-34%
same,growth inhibition,[11]; at 3.7 µM,-30%
same,growth inhibition,[11]; at 11.0 µM,-11%
same,growth inhibition,[11]; at 33.0 µM,95% (active)
same,growth inhibition,[11]; at 100.0 µM,91% (active)
same,growth inhibition,[12]; at 1.2 µM,6%
same,growth inhibition,[12]; at 3.7 µM,4%
same,growth inhibition,[12]; at 11.0 µM,27%
same,growth inhibition,[12]; at 33.0 µM,97% (active)
same,growth inhibition,[12]; at 100.0 µM,83% (active)
same,growth inhibition,[13]; at 1.2 µM,-15%
same,growth inhibition,[13]; at 3.7 µM,-15%
same,growth inhibition,[13]; at 11.0 µM,-6%
same,growth inhibition,[13]; at 33.0 µM,91% (active)
same,growth inhibition,[13]; at 100.0 µM,94% (active)
same,growth inhibition,[14]; at 1.2 µM,-17%
same,growth inhibition,[14]; at 3.7 µM,-30%
same,growth inhibition,[14]; at 11.0 µM,-5%
same,growth inhibition,[14]; at 33.0 µM,96% (active)
same,growth inhibition,[14]; at 100.0 µM,91% (active)
